Sampled rows, rich in hits. Any-hit rate of the full collection: about 4.8%.
DAX1 inh-1: DAX1 (NR0B1) inhibitors, primary screen, cell-based, HEK293, Gal4-DAX1, luciferase luminescence. Nuclear receptor subfamily 0 group B member 1 (Homo sapiens), P51843. HEK293 Gal4-DAX1 luciferase reporter. inhibition, % at 6.75 µM. 0.99% of 340,000 active. AID 504766, 2011;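 active = inhibition above the mean over all tested compounds plus 3 SD, cut at about 4.2% in these data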;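 note: 0% = DAX1-transfected cells with DMSO and 100% = empty-vector control cells with DMSO; inhibition shows as a rise in luminescence from relieved DAX1 repression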
Target sequence (P51843 207-470 limits assumed): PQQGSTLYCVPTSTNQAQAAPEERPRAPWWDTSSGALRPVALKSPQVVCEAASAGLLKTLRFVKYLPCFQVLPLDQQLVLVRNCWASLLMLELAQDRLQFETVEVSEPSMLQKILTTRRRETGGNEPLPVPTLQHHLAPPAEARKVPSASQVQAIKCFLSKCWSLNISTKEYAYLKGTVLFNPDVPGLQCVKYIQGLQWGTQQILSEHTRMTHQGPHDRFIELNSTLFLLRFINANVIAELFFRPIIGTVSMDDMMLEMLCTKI
DAX1 inh-2: DAX1 (NR0B1) inhibitors on StAR promoter, primary screen, cell-based, luminescence, SF-1 (NR5A1), full-length DAX-1; 1.1% of 370,000 active; inhibition, % at 6.8 µM; HEK293T StAR-luciferase reporter, SF-1/DAX-1 repression relief; AID 652010, 2013;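 active = inhibition above the mean over all tested compounds plus 3 SD, cut at about 3.6% in these data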;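 note: 0% = DAX-1 cells with DMSO and 100% = cells lacking DAX-1 with DMSO; higher inhibition means more luminescence from relief of DAX-1 repression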
hcDAF-12 act: H. contortus DAF-12 nuclear receptor activators, primary screen, cell-based, luminescence, HEK293, lit1-tk-luc reporter | HEK293 hcDAF-12 lit1-tk-luc reporter; 0% DMSO, 100% Δ7-dafachronic acid | activation, % at 6.8 µM | 1.4% of 370,000 active | AID 652067, 2013;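 active = activation above the mean of all tested compounds plus 3 SD, cut at about 5.5% in these data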;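 note: 100% = response to 3 µM Δ7-dafachronic acid high control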
SMARCA2 activ: SMARCA2 (BRM) function activators, primary screen, cell-based, luminescence, high throughput; AID 652017, 2013; activation, % at 9.1 µM; 1% of 370,000 active; MG213 cells, MMTV-luciferase reporter, dexamethasone, overnight; in the data active = activation above about 7.8%;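 note: 0% = vehicle wells and 100% = reference activator wells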
ssDAF-12 act: S. stercoralis DAF-12 nuclear receptor activators, primary screen, cell-based, luminescence, HEK293, GRIP1 co-expression, lit1-tk-luc | HEK293 ssDAF-12/GRIP1 lit1-tk-luc reporter; % of 3 µM dafachronic acid response | Nuclear hormone receptor DAF-12 (Strongyloides stercoralis) | activation, % at 6.8 µM | AID 652126, 2013 | 1% of 370,000 active;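 active = activation above the mean over all tested compounds plus 3 SD, cut at about 0.9% in these data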;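 note: 0% = DMSO-only wells and 100% = 3 µM delta7-dafachronic acid wells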
hgDAF-12 ag: H. glycines DAF-12 receptor agonists, primary screen, cell-based, luminescence, HEK293, GAL4 fusion, UAS-luciferase | activation, % at 6.8 µM | HEK293 GAL4-hgDAF12 UAS-luciferase reporter, agonist luminescence; normalized to butyrate control | AID 687014, 2013 | 1.8% of 370,000 active;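 active = activation above a cutoff set at the mean of all screened compounds plus 3 SD, cut at about 10% in these data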;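 note: 0% = DMSO wells and 100% = sodium butyrate wells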
* marks the source's active call; other numbers are inactive results; nt = no result shown.

SMILES	DAX1 inh-1	DAX1 inh-2	hcDAF-12 act	SMARCA2 activ	ssDAF-12 act	hgDAF-12 ag
COc1cccc(C2Oc3ccccc3C3CC(c4cccs4)=NN32)c1 (stereo not drawn)	nt	0.8	5.8*	4.0	-0.6	6.6
Cc1ccn2c(NCc3ccccc3)c(-c3cccs3)nc2c1	0.5	0.4	3.4	6.5	-1.0	10.8*
CN1CCc2c(sc3c2c(=O)n(-c2ccccc2)c2n[nH]c(=S)n32)C1	4.7*	0.3	-1.5	-3.4	-1.9	-1.0
O=C(N/N=C/c1ccc2ncccc2c1)c1ccco1	-1.9	4.2*	4.6	3.1	0.9	8.0
CC(=O)Nc1c(C(=O)O)[nH]c2ccccc12	-0.4	-0.3	6.1*	0.7	0.8	-0.6
Nc1ncnc2c1ncn2[C@@H]1O[C@H](C(=O)N[C@@H](CCc2ccccc2)C(=O)N2CCN(C(=O)N3CCOCC3)CC2)[C@@H](O)[C@H]1O	nt	1.3	-0.3	-1.4	-1.1	-2.8
Cc1cc(C(=O)COC(=O)c2n[nH]c3ccccc23)c(C)n1C	1.6	4.5*	8.1*	4.6	1.2*	17.1*
O=C(NC(=S)NC1CCCCCCCCCCC1)c1cccnc1	1.0	0.6	1.9	4.2	-1.1	-1.6
COc1ccc(-c2ccc(/C=N/N3C(=O)C4C5C=CC(C6CC56)C4C3=O)o2)c([N+](=O)[O-])c1 (stereo not drawn)	4.4*	-0.8	-2.9	-1.1	-1.2	-3.5
O=C(O)CNc1nc(-c2ccccc2)nc2c1oc1ccccc12	2.0	-0.7	3.6	-2.6	-0.2	4.0
C=CCN1C(=O)c2n[nH]c(COC)c2C1c1ccc(Br)cc1 (stereo not drawn)	nt	-0.6	-2.8	-1.6	-0.9	0.7
Cc1sc2ncnc(N/N=C/c3cccc(O)c3)c2c1C	2.7	1.9	5.6*	1.1	0.2	7.8
COc1ccc(Cl)c2sc(N(CCN(C)C)C(=O)CCS(=O)(=O)c3ccc(C)cc3)nc12	-0.5	-0.1	0.4	-0.9	-1.3	3.5
COCCCN(C(=S)Nc1cc(C)cc(C)c1)C(C)c1ccncc1 (stereo not drawn)	-0.6	-0.1	-0.7	1.9	0.9*	-1.5
CSc1ccc(CN2C(=O)NC3(CCCCC3)C2=O)cc1	6.8*	-0.3	-1.9	-6.4	-1.1	-2.3
CCN(CC(=O)Nc1ccccc1C(F)(F)F)C(=O)c1oc2ccc(OC)cc2c1C	0.7	4.2*	-0.8	1.1	-0.2	4.8
c1ccc(-n2c(SCc3cccc4ccccc34)nnc2-c2ccccn2)cc1	nt	-2.1	-4.2	-4.3	-1.3	-1.9
CNS(=O)(=O)c1ccc(CNC[C@H]2O[C@@H](n3ccc(N)nc3=O)[C@H](O)[C@@H]2O)cc1	4.6*	-1.4	-0.6	-0.9	-1.3	-0.6
CC(C)(C)C(=O)c1c(N)[nH]c(C(=O)c2ccccc2)c1-c1ccc([N+](=O)[O-])cc1	nt	1.7	2.8	-0.8	-1.0	3.3
COC(=O)C1CN(Cc2ccc(OC)cc2)CCS(=O)(=O)N1Cc1cn(Cc2ccccc2)nn1 (stereo not drawn)	nt	-0.5	2.3	-0.5	-2.1	0.7
COc1cccc(C(=O)Oc2ccccc2/C=C\C(=O)c2cc3ccccc3o2)c1	-1.2	0.5	6.5*	4.1	1.6*	9.6
COC(=O)Cn1c(CCC(=O)O)ccc1-c1ccccc1	5.2*	0.6	-2.1	-1.3	-1.1	-0.4
Cc1ccc(-c2nc3cc(C)c(Br)c(C)n3c2Cc2ccccc2)cc1	nt	0.9	5.6*	6.4	0.5	9.6
C[C@H](CO)N1C[C@H](C)[C@H](CN(C)C(=O)Cc2ccncc2)Oc2ncc(Br)cc2C1=O	0.9	3.8*	-1.6	-0.1	-1.5	-4.1
C[C@@H]1CCCCO[C@@H](CN(C)CC2CCCCC2)[C@@H](C)CN([C@H](C)CO)C(=O)c2cc(NC(=O)Nc3ccc4c(c3)OCO4)ccc2O1	nt	3.2	-2.1	-3.4	-1.3	2.0
SMILES	DAX1 inh-1	DAX1 inh-2	hcDAF-12 act	SMARCA2 activ	ssDAF-12 act	hgDAF-12 ag
N/C(=N\OC(=O)c1ccc(F)cc1)c1cccc([N+](=O)[O-])c1	-1.0	0.1	2.0	5.0	-1.3	2.2
S=C(NN=C(C1CC1)C1CC1)Nc1ccccc1	6.8*	0.6	-0.9	1.4	-0.7	10.3
Cc1ccc(/C=C/C(=O)c2ccccc2O)cc1	2.5	-0.1	-1.8	0.5	-1.4	1.1
COC(=O)[C@]12C[C@H](CC(=O)N3CCCCC3)C(=O)N(CCc3ccc(OC)c(OC)c3)C1=C[C@H](COCc1ccccc1)O[C@@H]2C	nt	-0.3	-0.5	-3.9	-0.8	-0.1
COc1ccc(/C=N/NC(=O)c2ccoc2C)cc1COc1ccc(Cl)cc1	0.5	-1.4	3.5	2.7	1.3*	8.2
CCCC1CCC2(CC1)CCC2OC(=S)Nc1ccccc1Br (stereo not drawn)	nt	nt	0.6	nt	-1.8	1.2
Cc1nnc(SCc2cccc3ccccc23)s1	7.0*	1.2	1.9	1.8	-0.6	3.4
Oc1ccc2[nH]cc(-c3cccs3)c2c1-c1ccccc1	nt	-0.2	0.0	-3.4	-0.6	-3.2
C#CCN1CC(N(C)CCOC(=O)c2cccs2)CS1(=O)=O (stereo not drawn)	nt	0.1	-2.2	0.8	-1.2	4.1
Cc1ccc(OCC(=O)N2CCN(c3ccc([N+](=O)[O-])c(N4CCOCC4)c3)CC2)cc1	1.1	-1.6	0.4	-2.4	-2.0	1.7
COc1ccccc1NC(=O)Nc1cccc(C(=O)O)c1	-0.6	0.2	-0.3	4.3	-1.1	2.2
O=C(Cc1cccs1)Nc1nc2c(s1)CCCC2	-1.0	0.9	-0.7	2.7	-1.8	-3.9
CC(C)S(=O)(=O)c1csc(C(=O)Nc2ccc(F)cc2)c1N	2.2	3.2	4.1	3.5	1.3*	8.6
CC(CN1CCOCC1)OC(=O)c1ccc2c(c1)OCCO2 (stereo not drawn)	1.6	1.0	4.2	4.4	-0.2	10.7*
COc1cc(NC(=O)c2ccccc2Cl)c(OC)cc1NC(=O)CN1CCCCC1	0.0	-0.3	-1.1	7.8*	-0.7	-2.6
CCOC(=O)CN/C=C(\C#N)c1ccccc1	5.4*	-0.2	-0.8	-3.3	-1.3	-3.5
CN(C)Cc1nnnn1-c1ccccc1	4.9*	-0.2	-0.3	-3.5	-0.8	-1.9

From PubChem BioAssay
